PubChem BioAssay AID504708 (Sanford-Burnham Center for Chemical Genomics, 2011)
The list shows a part of the results. Active and inactive are the calls of the source.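 Rule for the calls: active = inhibition at or below a set negative limit, negative inhibition meaning the enzyme was activated; inactive = the rest.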

Each compound was assayed against Hexokinase HKDC1 (Homo sapiens) (UniProt Q2TB90) (assay: compounds raising human HKDC1 activity – biochemical, single concentration, confirmation (AID 504708)). Details: recombinant HKDC1, G6PDH/diaphorase resazurin fluorescence; at 20 µM; active compounds read low.
Sequence of Hexokinase HKDC1 (Homo sapiens) (Q2TB90 whole entry, looked up): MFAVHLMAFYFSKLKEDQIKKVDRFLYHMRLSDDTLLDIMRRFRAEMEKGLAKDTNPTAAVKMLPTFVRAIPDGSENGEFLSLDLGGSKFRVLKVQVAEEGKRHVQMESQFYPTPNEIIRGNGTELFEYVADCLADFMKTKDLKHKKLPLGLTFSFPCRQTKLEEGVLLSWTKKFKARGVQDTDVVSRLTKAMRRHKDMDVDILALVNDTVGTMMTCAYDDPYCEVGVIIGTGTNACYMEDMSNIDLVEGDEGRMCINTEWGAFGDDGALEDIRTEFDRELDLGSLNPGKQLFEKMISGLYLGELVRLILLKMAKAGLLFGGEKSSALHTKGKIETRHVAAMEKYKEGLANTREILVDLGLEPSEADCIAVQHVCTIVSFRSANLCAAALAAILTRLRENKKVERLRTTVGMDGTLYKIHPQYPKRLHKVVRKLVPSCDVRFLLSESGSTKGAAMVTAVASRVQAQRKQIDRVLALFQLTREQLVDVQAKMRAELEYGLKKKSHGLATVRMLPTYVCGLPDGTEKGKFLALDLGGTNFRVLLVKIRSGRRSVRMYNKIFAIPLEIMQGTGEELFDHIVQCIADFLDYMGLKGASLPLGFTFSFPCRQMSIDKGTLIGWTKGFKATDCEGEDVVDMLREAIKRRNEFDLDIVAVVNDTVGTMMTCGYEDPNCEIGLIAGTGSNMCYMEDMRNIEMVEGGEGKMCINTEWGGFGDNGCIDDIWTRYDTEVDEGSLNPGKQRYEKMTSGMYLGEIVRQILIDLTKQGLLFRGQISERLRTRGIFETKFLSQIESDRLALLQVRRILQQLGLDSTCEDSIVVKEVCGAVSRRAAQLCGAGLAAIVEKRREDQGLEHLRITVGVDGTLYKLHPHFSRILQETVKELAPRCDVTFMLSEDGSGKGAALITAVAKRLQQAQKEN

SMILES | inhibition
O=S(=O)(Nc1ccc(O)c2ccccc12)c1ccc(OC(F)(F)F)cc1 | 19.8% (inactive)
CCOC(=O)C1=C(c2ccc(OC)cc2)C(=O)c2ccccc2C1=O | 75% (inactive)
CN1c2ccc(C=O)c3c(C=O)ccc(c23)N(C)C1(C)C | 61.2% (inactive)
CC(=O)N(C1=C(Cl)C(=O)c2ccccc2C1=O)c1ccc(C(=O)O)cc1 | 64.4% (inactive)
Cc1cc(C2=NNC(=Nc3ccc(S(=O)(=O)N4CCOCC4)cc3)SC2)c(C)n1CC1CCCO1 (stereo not given) | -55.8% (active)
COc1ccc2c(c1)c(=Cc1ccc(N(C)C)cc1)c1cc(-c3ccccc3)[n+](C)n12 | 31.2% (inactive)
O=C(NC1=CC(=O)c2ccccc2C1=O)c1ccccc1 | 69.9% (inactive)
COCCNC(=O)Nc1ccc2nc(-c3ccco3)c(-c3ccco3)nc2c1 | -20.8% (inactive)
O=c1[nH]c2ccccc2n2c(-c3ccccc3)nnc12 | 58.5% (inactive)
Cc1ccc2oc(=O)c3cnn(CC(=O)N4CCCCCC4)c3c2c1 | -63.5% (active)
O=C(Nc1ccccc1Cl)/C(Cl)=C(\Cl)S(=O)c1ccccc1 (stereo not given) | -5.2% (inactive)
CC(C)(C)Nc1c(N)c(=O)oc2ccccc12 | -27.1% (inactive)
CCOc1cc(/C=N/n2cnnc2)c(Br)cc1O | 28.4% (inactive)
CCCc1nc2oc3c(OCC)ncnc3c2c2c1COC(C)(C)C2 | 14.9% (inactive)
Clc1cccc(N=C2NN=C(c3ccc4c(c3)OCCO4)CS2)c1 | -99.6% (active)
COC(=O)c1ccc(NCc2cc(O)ccc2O)cc1 | 65.1% (inactive)
O=C(CSc1n[nH]c(-c2cccnc2)n1)Nc1ccnc2ccccc12 | 46% (inactive)
CCOC(=O)CSc1nc2ccc(C)cc2n2cnnc12 | 63.8% (inactive)

SMILES | inhibition
CCn1cc(C(=O)NCc2ccc3c(c2)OCO3)c2cc(OC)c(OC)cc2c1=O | 45.9% (inactive)
CCC(=C/c1sc2ccc3ccccc3c2[n+]1C)/C=C1\Sc2ccc3ccccc3c2N1C | 24.1% (inactive)
O=c1ccc2c(-c3ccccc3S(=O)(=O)O)c3ccc(O)c(O)c3oc-2c1O | 14.4% (inactive)
O=C(c1cccnc1)N(c1cc2sc(=O)oc2c2ccccc12)S(=O)(=O)c1ccccc1 | -5% (inactive)
COc1ccc(N(CC(=O)N/N=C/c2cccc3c2OCCO3)S(=O)(=O)c2ccc(NC(C)=O)cc2)cc1 | 19.1% (inactive)
Nc1ccc2nc3c(=O)[nH]c(=S)[nH]c3nc2c1 | -3.17% (inactive)
COc1ccc(NC(=O)CSc2ccc(-c3ccco3)nn2)c(OC)c1 | 70.8% (inactive)
O=C(CSc1cccc2cccnc12)N/N=C/c1cccnc1 | -46.6% (active)
CCc1ccc2c(c1)C1(NN=C(c3ccccc3)S1)C(=O)N2 (stereo not given) | -13.6% (inactive)
Cc1cc(C(=O)CCl)c(C)n1CC1COc2ccccc2O1 (stereo not given) | 11% (inactive)
Cc1ccc(Nc2nc(-c3sc(NC(=O)c4ccccc4)nc3C)cs2)cc1 | 12.1% (inactive)
Cc1ccc(C(=O)O)cc1-c1ccc(/C=C2\SC(=O)N(CC(=O)Nc3ccc4c(c3)OCO4)C2=O)o1 | 13.9% (inactive)
CC(=O)/C(=N\Nc1ccc(Cl)cc1Cl)Sc1cccc2cccnc12 | -44.8% (active)
COc1ccc(C(CCN(Cc2ccc(OC)c(OC)c2)C(=O)CCl)c2ccccc2)cc1 (stereo not given) | 17.4% (inactive)
Cc1ccc(N(Cc2cc(=O)[nH]c3ccccc23)C(=O)CCl)cc1 | 34.5% (inactive)
O=C1C(Cl)=C(Oc2ccccc2)C(=O)c2ccccc21 | 77.7% (inactive)
C[N+](C)(CCCCCC[N+](C)(C)CCCN1C(=O)c2cccc3cccc(c23)C1=O)CCCN1C(=O)c2cccc3cccc(c23)C1=O | -82% (active)
